Screening data: PubChem BioAssay, National Center for Advancing Translational Sciences (NCATS)
HCMV antiviral – human cytomegalovirus inhibition. activity change, negative = inhibition, % at 57.5 µM. 410,000 compounds, 4.5% hits. AID 1259415. HFF cells, HCMV-luciferase reporter, 72 h; stronger effect = lower value; in the data active means activity change below about -60%; inconclusive means no clear call, values can overlap the other calls; inactive means above about -39%
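Screen run at 2 compound doses on HFFs infected with reporter HCMV, MOI 1 PFU/cell. Luciferase activity from cell lysates at 72 h post infection gave inhibition relative to buffer-only and Salinomycin wells.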
MARV entry inh – inhibitors of Marburg virus binding or cell entry; Marburg virus pseudotyped entry inhibition, cell reporter; Potency, µM (titrated, usually from 37.8 µM), without a hit: top-dose activity change, negative = inhibition, actives largely listed as inhibitors; 300,000 compounds, 1.8% hits; AID 540276; calls by dose curve; tested in HEK293 cells; further: potency means the concentration at half of the fitted maximal effect
Lassa entry inh – blocks Lassa virus binding to or entry into cells | Lassa virus pseudotype entry inhibition, cell reporter | Potency, µM (top dose mostly 37.9 µM), for the others: at the top dose activity change, negative = inhibition, actives largely listed as inhibitors | 300,000 compounds, 1.2% hits; calls by dose curve; tested in HEK293 cells; further: potency means the concentration at half of the fitted maximal effect; nearly all actives have a fitted effect of over 50% in size
HCV inhibitor – blocks hepatitis C virus; Potency, µM (series often up to 41.8 µM), without a hit: at the highest dose activity change, negative = inhibition, hits mostly inhibitors; 340,000 compounds, 3.4% hits; Huh7.5.1 HCVcc-Cre infection, luciferase reporter, 44 h; active means well fitted inhibition curve with a large enough effect; inconclusive means small, poorly fitted or top-dose-only effect, or another doubt; inactive means no such curve, though single readings can be large or run the other way; further: potency means the concentration at half of the fitted maximal effect
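Infectious HCVcc-Cre (~0.5 moi) was added to cells just after compound, with cells seeded 4 h earlier at 1,000 per well. Luciferase activity after 44 h culture reported infection; substrate was incubated 15 min at room temperature before reading.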
FMDV antiviral – antivirals against foot and mouth disease virus. FMDV antiviral cell-based qHTS. AID 1159524. 410,000 compounds, 1.2% hits. Potency, µM (top dose mostly 57.9 µM), inactives show at the top dose activity change, negative = inhibition, hits mostly inhibitors; calls by dose curve; tested in HEK293T cells; further: read-out not given here; potency means the concentration at half of the fitted maximal effect; nearly all actives have a fitted effect of over 45% in size
The depositor's hits bear a star; ? = inconclusive; / = no result given; + = active, no number; [ ] = another dose, or the depositor's remark. Only some compounds are listed: those with a hit (about 7.9% of all), similar ones and a draw of the others. On the % scale 0 is the no-effect control and ±100 the full control effect.

SMILES	HCMV antiviral	MARV entry inh	Lassa entry inh	HCV inhibitor	FMDV antiviral
CC(C)CNc1ccc2c(n1)C(=O)N([C@H](C)C(=O)N[C@H](CO)c1ccccc1)C2	26	/	/	/	/
Cc1nn(Cc2ccc(Cl)cc2)c(C)c1NC(=O)C(c1ccccc1)c1ccccc1	-64*	?	1%	?	-10%
CC(=O)O/N=C/c1c(N2CCOCC2)n(C)c2ccccc12	-93*	?	?	?	-13%
COc1ccccc1CNS(=O)(=O)c1ccc2c(c1)CC(C)N2C(=O)C1CCC1 (stereo unspecified)	-61*	/	-24%[46.1 µM]	?	?
Cc1ccnc(NC(=O)c2cc3ccccc3o2)c1	-5	1.1µM*	?	-26%	28µM*
Cc1ccsc1/C=N\NC(=O)Cn1nnc2ccccc21	-31	-28%	?	?	18%
O=C(c1cccc(Cl)c1)N1CCC(=O)N(C(COCc2cccc(Cl)c2)Cc2ccccc2)CC1 (stereo unspecified)	0	-17%	15µM*	?	-21%
O=C(COC(=O)c1cccc(-n2cnnn2)c1)c1ccc(Br)cc1	36	18%[46.1 µM]	8%	28%	21%
O=C(O)c1ccccc1C(=O)c1ccc(-c2ccccc2)cc1	29	/	/	16%	45%
COc1ccc(NC(=O)c2cc(-c3cc(F)ccc3OC)n[nH]2)cc1OC	-21	/	/	/	-4%
Cc1ccc(C(=O)O/N=C/c2c(N3CCOCC3)n(C)c3ccccc23)cc1	-100*	?	?	6.3µM*	-5%
O=C(c1ccccc1)N1CCc2cc(CNS(=O)(=O)c3ccc(Cl)s3)ccc21	-70*	/	-17%[46.1 µM]	/	-15%
Cc1ccsc1-c1nc(CN(C)C(C2CC2)C2CC2)c(C)o1	3	8.9µM*	-8%[46.1 µM]	-15%	-15%
Clc1cccc2c1CN(C1=NCCN1)C2	/	/	/	/	-1%
CC(C)(C)OC(=O)N1CCC(c2c(C(=O)N3CCN(C4CCCCC4)CC3)cnn2-c2cccc(Cl)c2)CC1	-34	/	?	/	-25%
Cn1c(SCc2cc(=O)n3cc(Br)ccc3n2)nnc1C1COc2ccccc2O1 (stereo unspecified)	11	0%	17%	2%	-18%
O=[N+]([O-])c1cc([N+](=O)[O-])c2cccnc2c1Oc1ccccc1O	-28	?	?	?	16µM*
CCOC(=O)c1c(CSc2ccccc2)n(C)c2cc(Br)c(O)c(CN(C)C)c12	-15	?	?	?	-26%
CSC(=NC#N)N1CCN(c2ccccc2)CC1	?	12%	11%	19%	2%
O=C(Nc1cccc(S(=O)(=O)N2CCCCC2)c1)Nc1ccc(Cl)cc1Cl	-100*	?	?	?	?
Cc1cccc(NC(=O)COC(=O)c2ccc3c(=O)n4c(nc3c2)CCC4)c1	-34	-22%	?	17%	-10%
COC(=O)c1c(NC(=O)CSc2ncnc3[nH]ncc23)sc2c1CCC2	-81*	12%[46.1 µM]	?	6%	5%
O=C(c1c(F)cccc1F)N(C1CCCCC1)C1CCCCC1	-10	/	/	-6%	?
Cc1cccc(NS(=O)(=O)c2c(C(=O)N3CCCC3)c(C)n(C)c2C)c1	+	9%[46.1 µM]	16%[46.1 µM]	24%	29%
O=C(O)c1cccc(Nc2nc(-c3cccnc3)nc3ccccc23)c1	-30	-4%	7%	18%	-13%
CC1(C)Cc2ccccc2C2=NNC(=O)C2=N1	-102*	?	?	?	?
NS(=O)(=O)c1ccc(CCNC(=O)c2cc(-c3cc(Cl)ccc3O)n[nH]2)cc1	-80*	/	/	-19%	0%
Cc1cccc(N2CCN(C(=O)c3ccc(Cl)c(S(=O)(=O)NCc4ccco4)c3)CC2)c1C	-2	?	-19%	10µM*	?
O=C(COc1ccccc1[N+](=O)[O-])Nc1cccc(Cl)c1N1CCOCC1	-39	?	?	?	40µM*
COc1ccccc1OCC(=O)Nc1c(C(=O)c2ccc(F)cc2)oc2ccccc12	-12	?	1%[46.1 µM]	/	-16%
